These results are taken from PubChem BioAssay (Tox21).

The nature of assay [1]: qHTS assay to identify small molecule agonists of the sonic hedgehog signaling (Shh) pathway (AID 1259368).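 Further: NIH/3T3-derived 3T3Gli1-Luc cells carrying a stable Gli1-driven firefly luciferase reporter; series mostly up to about 92 µM; nearly all actives have a fitted effect of over 15% in size.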 The procedure, abridged:
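Stable NIH/3T3 Gli1-Luc reporter clone; 24 hr cpd exposure after a 4 hr settling period; luminescence endpoint.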

A short description of assay [2]: qHTS assay to identify small molecule antagonists of the sonic hedgehog signaling (Shh) pathway (AID 1259369). Further: nearly all actives have a fitted effect of over 45% in size. An outline of the steps: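 Gli1 transcriptional reporter (firefly Luc) in NIH/3T3 background, conditioned-medium activated. 24hr exposure, luminescence endpoint.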
Assay [3] can be described thus: qHTS assay to identify small molecule agonists of the estrogen receptor beta (ER-beta) signaling pathway - cell viability counter screen (AID 1259380; active means well fitted curve in the direction sought with a large enough effect in the repeat runs; an effect the other way counts as inactive or inconclusive; further: nearly all actives have a fitted effect of over 30% in size; further: potency means the concentration at half of the fitted maximal effect). An outline of the steps:
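In this qHTS counter screen, HEK293T cells carrying an ER-beta/UAS beta-lactamase reporter, grown in 2% charcoal-stripped FBS, received compound for 16 hr; ATP-based CellTiter-Glo luminescence was then read after 30 min at room temperature.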

Assay [4] addresses Estrogen receptor (Homo sapiens) (UniProt P03372). In words: qHTS assay to identify small molecule agonists of the estrogen receptor alpha (ER-alpha) signaling pathway in the presence of an antagonist (AID 1259383). Further: top concentration of the series differs between compounds; nearly all actives have a fitted effect of over 15% in size. An outline of the steps: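 ER-alpha agonism measured under antagonist challenge: 10.0nM ICI-182,780 (final) plus compound, 15 concentrations, 22hr, VM7Luc4E2 ERE-luciferase cells. Read by luminescence.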

Assay [5] concerns the target Thyrotropin receptor (Homo sapiens) (UniProt P16473). Kind of assay: qHTS assay to identify small molecule antagonists of the thyroid stimulating hormone receptor (TSHR) signaling pathway (AID 1259385). Further: nearly all actives have a fitted effect of over 20% in size. The procedure, abridged: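 TSHR-HEK293 cells (800/well) plated 18 h, then compounds with Ro20-1724 and TSH at 1.5 ng/mL final, 30 min at room temperature. cAMP quantified by HTRF (cAMP-d2/anti-cAMP-cryptate, 1 h); 15 concentrations in triplicate.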

The nature of assay [6]: qHTS assay to identify small molecule agonists of the estrogen receptor alpha (ER-alpha) signaling pathway in the presence of an antagonist - cell viability counter screen (AID 1259386; active means well fitted curve in the direction sought with a large enough effect in the repeat runs; an effect the other way counts as inactive or inconclusive;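 further: series mostly up to about 92 µM; cells exposed to compounds for 22 h at 37 °C before the viability read; nearly all actives have a fitted effect of over 30% in size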). An outline of the steps: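 Steps: 5-day stripped-FBS culture; seed and incubate 24hr; add ICI-182,780 (10.0nM final); pin 15-point compound titration; incubate 22hr at 37C; add CellTiter-Fluor at 21hr; read fluorescence.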

Assay [7] deals with Progesterone receptor (Homo sapiens) (UniProt P06401). Kind of assay: qHTS assay to identify small molecule agonists of the progesterone receptor (PR) signaling pathway (AID 1346784). Further: nearly all actives have a fitted effect of over 30% in size. The procedure, abridged: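 Cells (PR-UAS-bla HEK 293T, GripTite) were plated in assay medium containing 2% charcoal-stripped FBS and incubated 6 hr. Test compounds in DMSO were added for 16 hr at 37C. FRET substrate was then loaded for 2 hr at room temperature before fluorescence reading.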
Chain of Progesterone receptor (Homo sapiens) (P06401 whole entry, looked up): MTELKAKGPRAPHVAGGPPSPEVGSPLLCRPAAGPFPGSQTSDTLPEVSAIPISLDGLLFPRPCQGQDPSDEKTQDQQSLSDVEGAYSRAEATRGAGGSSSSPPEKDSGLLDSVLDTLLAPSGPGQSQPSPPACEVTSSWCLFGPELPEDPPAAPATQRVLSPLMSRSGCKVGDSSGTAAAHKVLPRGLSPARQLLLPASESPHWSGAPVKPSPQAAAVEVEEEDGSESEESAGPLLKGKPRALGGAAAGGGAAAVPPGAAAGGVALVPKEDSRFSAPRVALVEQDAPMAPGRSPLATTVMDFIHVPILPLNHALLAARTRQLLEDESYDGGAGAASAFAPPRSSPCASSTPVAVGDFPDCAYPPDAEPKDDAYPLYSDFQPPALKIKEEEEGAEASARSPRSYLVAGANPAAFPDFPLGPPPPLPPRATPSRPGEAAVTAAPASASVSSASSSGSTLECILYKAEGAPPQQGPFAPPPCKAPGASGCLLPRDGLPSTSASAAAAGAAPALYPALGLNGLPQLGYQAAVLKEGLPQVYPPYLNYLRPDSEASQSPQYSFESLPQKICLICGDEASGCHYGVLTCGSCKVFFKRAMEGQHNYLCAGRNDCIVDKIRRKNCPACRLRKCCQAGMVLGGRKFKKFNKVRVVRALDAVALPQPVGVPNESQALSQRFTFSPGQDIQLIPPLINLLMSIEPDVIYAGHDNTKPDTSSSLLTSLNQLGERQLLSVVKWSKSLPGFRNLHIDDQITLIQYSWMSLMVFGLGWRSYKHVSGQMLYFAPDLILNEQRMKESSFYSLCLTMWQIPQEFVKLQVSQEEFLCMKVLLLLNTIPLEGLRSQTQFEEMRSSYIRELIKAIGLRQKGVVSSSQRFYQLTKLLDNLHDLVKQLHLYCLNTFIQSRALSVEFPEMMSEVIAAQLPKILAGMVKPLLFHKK

Assay [8] shares this target. Kind of assay: qHTS assay to identify small molecule antagonists of the progesterone receptor (PR) signaling pathway (AID 1346795; active means well fitted inhibition curve with a large enough effect in the signal ratio in the repeat runs, not every such curve was filed as active; the % refers to the signal ratio). The procedure, abridged:
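Antagonist mode: compounds tested against 1 nM (final) promegestone stimulation in HEK293T cells expressing PR-UAS-bla reporter, 16 hr at 37C, 5% CO2; beta-lactamase activity detected via B/G FRET substrate after 2 hr at room temperature.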

Assay [9] in a line: qHTS assay to identify small molecule antagonists of the progesterone receptor (PR) signaling pathway - cell viability counter screen (AID 1346798; active means well fitted curve in the direction sought with a large enough effect in the repeat runs; an effect the other way counts as inactive or inconclusive; further: series mostly up to about 92 µM; nearly all actives have a fitted effect of over 50% in size). An outline of the steps:
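Counter screen for cytotoxicity: viability of PR-UAS-bla HEK293T cells was measured with CellTiter-Glo luminescence following 16 hr compound exposure in the presence of R5020.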

A short description of assay [10]: qHTS assay to identify small molecule agonists of the progesterone receptor (PR) signaling pathway - cell viability counter screen (AID 1346799). Further: nearly all actives have a fitted effect of over 45% in size. An outline of the steps:
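Cells (PR-UAS-bla HEK293T) are plated at 3,000/well in 2% charcoal-stripped FBS medium, rested 6 hr, dosed and incubated 16 hr at 37C. CellTiter-Glo is then added and luminescence measured after 30 min at room temperature.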

Assay [11] can be described thus: qHTS assay to identify small molecule agonists of the TGF-beta/Smad signaling pathway - cell viability counter screen (AID 1346829; active means well fitted curve in the direction sought with a large enough effect in the repeat runs; an effect the other way counts as inactive or inconclusive; further: top concentration of the series differs between compounds; nearly all actives have a fitted effect of over 45% in size). The procedure, abridged: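 Tox21 qHTS format: SBE-bla HEK 293T cells treated with DMSO-dissolved compounds for 5 hr; CellTiter-Glo luminescence after 30 min at room temperature.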
In assay [12] the target is Thyrotropin-releasing hormone receptor (Homo sapiens) (UniProt P34981). Kind of assay: qHTS assay to identify small molecule antagonists of the thyrotropin-releasing hormone receptor (TRHR) signaling pathway (AID 1346877; active means well fitted inhibition curve with a large enough effect in the repeat runs, not every such curve was filed as active; further: series mostly up to about 51 µM). An outline of the steps: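 Human TRHR in HEK293 cells; inhibition of the intracellular calcium rise triggered by 1 nM TRH was followed by fluorescence over 3 min. Compounds were run at 15 concentrations, three replicates each.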
Chain of Thyrotropin-releasing hormone receptor (Homo sapiens) (P34981 whole entry, looked up): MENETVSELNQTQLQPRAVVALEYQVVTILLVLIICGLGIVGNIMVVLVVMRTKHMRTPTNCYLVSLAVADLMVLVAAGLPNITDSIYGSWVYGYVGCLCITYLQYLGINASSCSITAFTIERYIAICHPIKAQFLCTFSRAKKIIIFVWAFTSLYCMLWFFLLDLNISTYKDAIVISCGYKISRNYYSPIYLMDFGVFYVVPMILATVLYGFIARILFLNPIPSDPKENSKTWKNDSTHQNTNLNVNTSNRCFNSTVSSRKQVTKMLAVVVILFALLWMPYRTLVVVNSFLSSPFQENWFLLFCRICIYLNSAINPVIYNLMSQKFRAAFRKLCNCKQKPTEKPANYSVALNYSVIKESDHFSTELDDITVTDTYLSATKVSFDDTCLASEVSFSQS

Assay [13] in a line: qHTS assay to identify small molecule antagonists of the TGF-beta/Smad signaling pathway - cell viability counter screen (AID 1346824; active means well fitted curve in the direction sought with a large enough effect in the repeat runs; an effect the other way counts as inactive or inconclusive; further: nearly all actives have a fitted effect of over 50% in size). An outline of the steps: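 SBE-bla HEK 293T cells, incubated overnight, then compound plus 0.25 ng/mL TGF-beta1 (stock added) for 5 hr at 37 C. Viability was read in the same wells by CellTiter-Glo luminescence after 30 min at room temperature.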

The nature of assay [14]: qHTS assay to identify small molecule antagonists of the estrogen receptor beta (ER-beta) signaling pathway - cell viability counter screen (AID 1259382; active means well fitted curve in the direction sought with a large enough effect in the repeat runs; an effect the other way counts as inactive or inconclusive; further: series mostly up to about 92 µM; nearly all actives have a fitted effect of over 55% in size). An outline of the steps: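 HEK293T ER-beta-UAS-bla, 2% charcoal-stripped FBS; compounds + 1nM E2 16 hr 37C; CellTiter-Glo luminescence, 30 min RT.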
A short description of assay [15]: qHTS assay to identify small molecule agonists or antagonists of the thyroid stimulating hormone receptor (TSHR) signaling pathway - wild type cell line counter screen (AID 1259384). The procedure, abridged:
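Wild-type Hek293 cells, 800/well, 18 h at 37C, then compound with Ro20-1724 for 30 min RT. cAMP by HTRF (cAMP-d2/anti-cAMP cryptate), 1 h RT, fluorescence read. 15 concentrations, triplicates.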

Assay [16] can be described thus: qHTS assay to identify small molecule agonists of the TGF-beta/Smad signaling pathway (AID 1346859; active means well fitted activation curve with a large enough effect in the signal ratio in the repeat runs, not every such curve was filed as active; the % refers to the signal ratio; further: series mostly up to about 77 µM). An outline of the steps:
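Reporter line: HEK 293T with stably integrated SBE-controlled beta-lactamase. Compound exposure lasts 5 hr at 37 C and 5% CO2; substrate loading follows for 2 hr at room temperature, with emission read at 460 and 530 nm.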

Assay [17] in a line: qHTS assay to identify small molecule agonists of the androgen receptor (AR) signaling pathway in the presence of an antagonist - cell viability counter screen (AID 1259379; active means well fitted curve in the direction sought with a large enough effect in the repeat runs; an effect the other way counts as inactive or inconclusive;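 further: MDA-kb2 human breast cancer cells carrying an MMTV luciferase reporter; series mostly up to about 92 µM; nearly all actives have a fitted effect of over 25% in size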). The procedure, abridged:
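Counter screen for cell viability run in parallel with the AR agonist-mode luciferase assay. MDA-kb2 cells were co-treated with nilutamide (3.0uM final) and compounds, then incubated 16 hr at 37C, and CellTiter-Fluor fluorescence was measured.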

The target in assay [18] is Estrogen receptor beta (Homo sapiens) (UniProt Q92731). Kind of assay: qHTS assay to identify small molecule agonists of the estrogen receptor beta (ER-beta) signaling pathway (AID 1259377; active means well fitted activation curve with a large enough effect in the signal ratio in the repeat runs, not every such curve was filed as active; the % refers to the signal ratio). An outline of the steps: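 Agonist mode cell assay in GripTite HEK293T cells expressing an ER-beta fusion that drives beta-lactamase from an Upstream Activator Sequence; 16 hr compound exposure at 37C, then 2 h LiveBLAzer B/G FRET substrate at room temperature, fluorescence read-out.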
Chain of Estrogen receptor beta (Homo sapiens) (Q92731 whole entry, looked up, the tested form may be a part): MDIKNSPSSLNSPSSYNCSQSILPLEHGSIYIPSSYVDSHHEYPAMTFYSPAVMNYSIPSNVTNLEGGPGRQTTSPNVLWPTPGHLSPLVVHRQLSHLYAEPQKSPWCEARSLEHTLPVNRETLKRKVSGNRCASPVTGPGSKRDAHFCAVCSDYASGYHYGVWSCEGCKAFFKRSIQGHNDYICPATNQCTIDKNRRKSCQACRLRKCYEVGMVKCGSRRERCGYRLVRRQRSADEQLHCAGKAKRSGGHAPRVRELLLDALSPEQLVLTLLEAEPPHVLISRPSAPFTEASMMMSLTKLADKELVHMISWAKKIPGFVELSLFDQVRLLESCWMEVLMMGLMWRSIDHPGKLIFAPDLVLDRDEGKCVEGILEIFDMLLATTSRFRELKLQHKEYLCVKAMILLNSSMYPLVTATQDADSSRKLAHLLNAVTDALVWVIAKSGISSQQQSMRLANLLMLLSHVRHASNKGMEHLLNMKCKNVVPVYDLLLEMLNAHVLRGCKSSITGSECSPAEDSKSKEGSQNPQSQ

The target is the same in assay [19]. In words: qHTS assay to identify small molecule antagonists of the estrogen receptor beta (ER-beta) signaling pathway (AID 1259378; active means well fitted inhibition curve with a large enough effect in the signal ratio in the repeat runs, not every such curve was filed as active; the % refers to the signal ratio). An outline of the steps:
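ER-beta-UAS-bla HEK293T cells in 2% charcoal-stripped FBS medium treated with compound plus 1nM final 17-beta-estradiol for 16 hr at 37C. Beta-lactamase reporter read by FRET substrate fluorescence after 2 hours at room temperature.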

Assay [20] addresses Androgen receptor (Homo sapiens) (UniProt P10275). Kind of assay: qHTS assay to identify small molecule agonists of the androgen receptor (AR) signaling pathway in the presence of an antagonist (AID 1259381). Further: nearly all actives have a fitted effect of over 15% in size. The procedure, abridged:
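AR antagonist background: nilutamide 3.0uM final. Cell line: MDA-kb2, MMTV-driven luciferase, responsive to both AR and GR. Exposure 16hr, 37C, no CO2; ONE-Glo luminescence.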

The structures appear in SMILES notation. Inconclusive results are not listed. Calls of active or inactive are those of the source. Unless noted, the call rests on the fitted dose curve.

Chain of Estrogen receptor (Homo sapiens) (P03372 whole entry, looked up): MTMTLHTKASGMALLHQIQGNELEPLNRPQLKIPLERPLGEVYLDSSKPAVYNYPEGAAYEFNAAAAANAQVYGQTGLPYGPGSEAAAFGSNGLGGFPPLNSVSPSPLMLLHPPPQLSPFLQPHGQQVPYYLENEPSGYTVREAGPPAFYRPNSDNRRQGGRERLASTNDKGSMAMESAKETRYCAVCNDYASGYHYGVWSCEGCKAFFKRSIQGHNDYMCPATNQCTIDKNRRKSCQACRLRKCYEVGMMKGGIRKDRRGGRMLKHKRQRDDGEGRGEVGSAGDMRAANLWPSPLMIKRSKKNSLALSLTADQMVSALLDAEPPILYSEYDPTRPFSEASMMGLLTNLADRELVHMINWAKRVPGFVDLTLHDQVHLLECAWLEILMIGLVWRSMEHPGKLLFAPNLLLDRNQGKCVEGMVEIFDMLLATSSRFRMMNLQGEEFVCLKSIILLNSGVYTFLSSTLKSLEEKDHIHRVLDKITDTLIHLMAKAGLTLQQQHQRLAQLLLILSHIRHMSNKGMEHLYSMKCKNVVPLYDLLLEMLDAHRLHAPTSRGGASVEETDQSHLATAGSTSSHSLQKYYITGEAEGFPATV
Chain of Thyrotropin receptor (Homo sapiens) (P16473 whole entry, looked up): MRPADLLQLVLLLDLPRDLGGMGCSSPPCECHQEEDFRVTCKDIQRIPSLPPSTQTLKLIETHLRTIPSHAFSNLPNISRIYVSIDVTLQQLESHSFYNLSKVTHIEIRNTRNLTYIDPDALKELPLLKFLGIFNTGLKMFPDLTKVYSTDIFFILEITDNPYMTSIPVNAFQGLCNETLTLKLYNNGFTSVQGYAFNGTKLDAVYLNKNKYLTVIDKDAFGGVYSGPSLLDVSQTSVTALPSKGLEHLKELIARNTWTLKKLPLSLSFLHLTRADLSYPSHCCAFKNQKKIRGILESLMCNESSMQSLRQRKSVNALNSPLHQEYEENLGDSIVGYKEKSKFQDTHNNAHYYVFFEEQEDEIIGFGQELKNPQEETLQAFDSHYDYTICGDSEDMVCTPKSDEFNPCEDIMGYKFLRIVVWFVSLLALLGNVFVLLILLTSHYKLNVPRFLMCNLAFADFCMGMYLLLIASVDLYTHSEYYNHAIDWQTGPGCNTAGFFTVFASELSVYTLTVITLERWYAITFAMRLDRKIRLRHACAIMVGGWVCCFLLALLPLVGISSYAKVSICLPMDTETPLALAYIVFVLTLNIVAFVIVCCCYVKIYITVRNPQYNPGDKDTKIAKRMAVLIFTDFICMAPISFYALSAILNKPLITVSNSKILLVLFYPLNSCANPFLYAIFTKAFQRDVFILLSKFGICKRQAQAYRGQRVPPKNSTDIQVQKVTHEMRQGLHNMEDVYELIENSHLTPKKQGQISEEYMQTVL
Chain of Androgen receptor (Homo sapiens) (P10275 whole entry, looked up): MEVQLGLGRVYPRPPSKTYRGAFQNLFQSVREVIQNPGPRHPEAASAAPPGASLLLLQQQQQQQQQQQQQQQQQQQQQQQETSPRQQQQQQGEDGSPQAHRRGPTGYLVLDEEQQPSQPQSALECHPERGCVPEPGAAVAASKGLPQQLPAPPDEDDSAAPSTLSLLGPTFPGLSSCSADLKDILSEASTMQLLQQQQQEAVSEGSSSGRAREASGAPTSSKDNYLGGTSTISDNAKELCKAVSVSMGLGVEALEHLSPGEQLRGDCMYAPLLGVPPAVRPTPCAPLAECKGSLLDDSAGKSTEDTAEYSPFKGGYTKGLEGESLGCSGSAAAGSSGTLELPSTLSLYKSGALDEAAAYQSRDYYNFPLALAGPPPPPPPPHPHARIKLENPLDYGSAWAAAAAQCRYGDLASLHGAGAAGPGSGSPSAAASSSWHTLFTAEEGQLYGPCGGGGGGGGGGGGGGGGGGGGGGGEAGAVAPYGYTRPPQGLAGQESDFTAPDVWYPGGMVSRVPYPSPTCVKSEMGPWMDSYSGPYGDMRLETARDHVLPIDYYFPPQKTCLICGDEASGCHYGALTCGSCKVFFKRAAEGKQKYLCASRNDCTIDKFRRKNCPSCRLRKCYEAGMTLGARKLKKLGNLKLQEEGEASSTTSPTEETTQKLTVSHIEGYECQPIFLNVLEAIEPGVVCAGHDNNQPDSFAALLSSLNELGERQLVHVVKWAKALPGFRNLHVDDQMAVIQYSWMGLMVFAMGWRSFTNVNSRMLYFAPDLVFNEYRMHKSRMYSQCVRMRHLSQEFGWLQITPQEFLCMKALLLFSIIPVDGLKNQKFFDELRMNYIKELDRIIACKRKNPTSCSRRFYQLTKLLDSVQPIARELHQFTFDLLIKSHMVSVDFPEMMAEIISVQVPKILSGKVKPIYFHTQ

Consider `CC(C)c1ccc2oc3nc(N)c(C(=O)O)cc3c(=O)c2c1`, for which the Potency result in assay [1], in assay [2], in assay [4], in assay [5], in [7] and in [8] was “inactive” each time. Besides, the Potency result in assay [9] and in assay [10] was “inactive” throughout. Also, the Potency in [3] was 23.7 µM (active). The outcome in [6], in assay [11] and in assay [12] was inactive.

`CN(C)C(=O)C(CCN1CCC(O)(c2ccc(Cl)cc2)CC1)(c1ccccc1)c1ccccc1`: the Potency entry in [1], in assay [4], in [9] and in assay [10] was “inactive” throughout. In assay [3], the Potency was 26.6 µM (active). For the same compound, the outcome in assay [6], in assay [13] and in [12] was inactive.

For `CN(C)CCOC(c1ccc(Cl)cc1)c1ccccn1` (stereo unspecified), the Potency entry in assay [1], in assay [3], in [14], in assay [4], in assay [5] and in assay [7] was “inactive” each time. In addition, the Potency entry in assay [8], in assay [9] and in assay [10] was “inactive” each time. The result in assay [15], in [6], in assay [11], in [16] and in assay [12] was inactive.

In the case of `CC(=O)c1ccc(C)cc1`, the Potency result in assay [1], in [17], in assay [3], in assay [4], in [5] and in assay [7] was “inactive” in each case. Further, the Potency entry in assay [8], in assay [9] and in assay [10] was “inactive” each time. Further, the call in assay [15], in assay [6], in [13], in assay [11], in assay [16] and in assay [12] was inactive.

Turning to `C=CCOc1nc(OCC=C)nc(OCC=C)n1`, the Potency result in assay [1], in assay [19], in assay [3], in assay [14], in assay [5] and in assay [8] was “inactive” in each case. Besides, the Potency entry in assay [9] and in assay [10] was “inactive” throughout. Besides, the call in assay [18], in assay [15], in [6], in assay [13], in assay [11] and in [16] was inactive. In addition, the outcome in assay [12] was inactive.

On to `NC(=O)c1ncn([C@@H]2O[C@H](CO)[C@@H](O)[C@H]2O)c1O`, for which the Potency result in assay [1], in [19], in assay [17], in assay [3], in [14] and in assay [4] was “inactive” throughout. Further, the Potency result in assay [5], in [7], in assay [8], in assay [9] and in assay [10] was “inactive” throughout. Further, the outcome in assay [18], in assay [15], in [13], in assay [16] and in assay [12] was inactive.

Consider `NS(=O)(=O)c1cc2c(cc1Cl)NC(CSCc1ccccc1)=NS2(=O)=O`, for which the Potency entry in assay [1], in [2], in assay [3], in assay [4], in assay [5] and in assay [7] was “inactive” throughout. The Potency result in assay [8], in assay [9] and in assay [10] was “inactive” in each case. Besides, the compound was called inactive in assay [15], in assay [6], in assay [13], in assay [11], in assay [16] and in assay [12].

On to `Cc1ccc(N)cc1[N+](=O)[O-]`, for which the Potency entry in [1], in assay [17], in assay [3], in assay [20], in assay [14] and in assay [5] was “inactive” throughout. Besides, the Potency result in assay [7], in assay [8], in assay [9] and in assay [10] was “inactive” each time. Also, the outcome in assay [15], in assay [6], in assay [13], in assay [11], in assay [16] and in assay [12] was inactive.
